HT1080 IDH1KD tx – HT-1080 IDH1 knockdown cell toxicity (counter line) | Potency, µM (doses to about 46.1 µM), for the others: at the top dose activity, negative = toxicity, usual class: cytotoxic | AID 686971 | hit rate 2% among 360,000 | HT-1080 IDH1 knockdown viability, ATP luminescence, 48 h;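 further: potency means the concentration at half of the fitted maximal effect; 0% = DMSO wells and -100% = cell-free medium wells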
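CellTiter-Glo luminescence after 48 h compound exposure at 37 degrees C of IDH1-knockdown HT-1080 cells in 5% FBS RPMI. %Activity scaled between DMSO wells and cell-free media wells, with curves fitted and assigned curve classes.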
DT40 TDP1 CPT – growth inhibition of DT40 Tdp1-/-;hTDP1 cells with camptothecin (screen for TDP1 inhibitors); hit rate 12% among 420,000; chicken DT40 Tdp1-/-;hTDP1 cells + 20 nM CPT, ATP luminescence, 48 h; Potency, µM (doses to about 46.2 µM), for inactives: at the top dose activity change, negative = growth inhibition, actives largely listed as inhibitors; further: potency means the concentration at half of the fitted maximal effect; nearly all actives have a fitted effect of over 55% in size
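Chicken DT40 Tdp1-/- cells stably complemented with human TDP1 were seeded at 400 cells/well in medium containing 20 nM camptothecin, exposed to pin-transferred compounds, and grown at 37 °C for at least 48 hr. Viability was read as ATP luminescence.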
IL1B secr inh – blocks inflammasome-driven IL-1 beta release; THP-1 LPS/ATP IL-1B secretion, AlphaLISA, 16 h; active compounds read low; activity change, % at 57.5 µM; hit rate 4.7% among 360,000; AID 743279; in the data active means activity change below about -50%; inconclusive means mostly about -30% to -49%
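Secreted IL-1B measured by AlphaLISA bead assay after 16 h compound exposure of THP-1 cells; compounds (final up to 57.5 uM) added 1 h before LPS (250 ng/mL) and ATP (1.25 mM) stimulation; lower signal means less secretion.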
HT1080-NT tox – kills 2HG-producing HT-1080-NT fibrosarcoma cells; hit rate 1.6% among 360,000; Potency, µM (highest dose often 46.1 µM), without a hit: top-dose activity, negative = less viability, most hits filed as cytotoxic; HT-1080-NT fibrosarcoma viability, CellTiter-Glo ATP luminescence, 48 h; AID 686970;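 further: NT is the 2HG producing partner of a matched IDH1 knockdown line; potency means the concentration at half of the fitted maximal effect; 0% = DMSO-treated cells and -100% = media-only wells without cells; nearly all actives have a fitted effect of over 55% in size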
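Read-out is CellTiter-Glo luminescence after 10 minutes at room temperature, following 48 hours' compound treatment of HT-1080-NT cells (750 cells/well, RPMI, 5% FBS, 37 degrees C).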
TDP1 cell noCPT – qHTS for Inhibitors of human tyrosyl-DNA phosphodiesterase 1 (TDP1): qHTS in cells in absence of CPT; hit rate 15% among 420,000; Potency, µM (highest dose often 46.2 µM), for the others: at the highest dose activity change, negative = growth inhibition, hits mostly inhibitors; DT40 Tdp1-/- hTDP1 cells, no CPT, ATP luminescence, 48 h; further: potency means the concentration at half of the fitted maximal effect; nearly all actives have a fitted effect of over 55% in size
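Growth of hTDP1-complemented DT40 Tdp1-knockout cells is measured by ATP luminescence after at least 48 hr compound exposure at 37 °C, with DMSO substituting for the 20 nM CPT used in the parallel screen.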
An asterisk follows results filed as active; u = inconclusive; x = no result given; [ ] = remark or other dose. In the library only some 19% were active in any assay of this set; here they are far more common. Unless noted, the call rests on the fitted dose curve; in most records, active means well fitted curve in the direction sought with a large enough effect; inconclusive means small, poorly fitted or top-dose-only effect, or another doubt; inactive means no such curve, though single readings can be large; an effect the other way counts as inactive or inconclusive. Unless noted, on the % scale 0 is the no-effect control and ±100 the full control effect.

SMILES	HT1080 IDH1KD tx	DT40 TDP1 CPT	IL1B secr inh	HT1080-NT tox	TDP1 cell noCPT
Cc1ccc(S(=O)(=O)N2CCC(c3nc4c(nnn4Cc4ccccc4)c(=O)[nH]3)CC2)cc1	-11%	u	-16	u	-28%
CCc1ccc(NC(=O)CCS(=O)(=O)c2ccc3c(c2)n(C)c(=O)c(=O)n3C)cc1	x	6%	x	x	-3%
Cn1cc(CN2CCCC(C(=O)Nc3ccc(-c4cccc(F)c4)cc3)C2)cn1 (centres undefined)	u	21µM*	-11	0%	12µM*
COC(=O)c1ccccc1NC(=O)C1CCCN(c2nnc(-n3cccc3)s2)C1 (centres undefined)	-12%	16µM*	-15	4%	21µM*
Oc1ccc(/C=N/Nc2ccnc3cc(Cl)ccc23)cc1O	u	13µM*	80	u	13µM*
COC(CNC(=O)c1cc(S(=O)(=O)N2CCc3ccccc32)ccc1F)OC	15%	u	1	22%	0%
NC(=O)c1ccc(NC(=O)c2cnc3ccccc3n2)cc1	4%	-6%	14	5%	u
COc1ccc(CC(=O)Nc2cccc(-c3nnc(-c4ccccc4)o3)c2)cc1OC	-21%	5.8µM*	-72*	u	2.3µM*
Cc1ccc(C(=O)NCCc2csc(-c3cccc(F)c3)n2)cc1C	x	-26%	x	x	-19%
Cc1cc(C)cc(Oc2coc3cc(OCC(=O)NC4CCCCC4)ccc3c2=O)c1	x	u	x	x	21µM*
NC(=S)NNC(=S)Nc1ccccc1	-6%	u	-18	8%	u
O=C(OCc1ccccc1)C1CCCN1C(=O)c1ccccc1[N+](=O)[O-] (centres undefined)	u	15µM*	-63*	18%	16µM*
Cc1ccc(CCC(=O)Nc2ccc([N+](=O)[O-])cc2)o1	-29%	-15%	-74*	-20%	u
Cc1nnc(NC(=O)c2csc3c2CCC(C)C3)s1 (centres undefined)	2%	-16%	2	-1%	12%
CCOC(=O)c1ccc(NC(=O)NCCN2CCCCC2)cc1	-2%	-11%	11	7%	-4%
Cn1c(=O)c2c(ncn2CCOc2cccc(Br)c2)n(C)c1=O	-14%	8.2µM*	32	u	9.2µM*
COc1ccc(-c2ccccc2[C@H]2[C@@H]3C=CC[C@@H](C)[C@@H]3C(=O)N2Cc2ccccc2)cc1	u	13µM*	-10	u	10µM*
CCOC(=O)COc1ccc(S(=O)(=O)NCc2cccnc2)cc1	13%	0%	24	0%	-6%
O=C(Nc1ccc2nc(SCC(=O)N3CCCC3)sc2c1)c1ccc(Br)cc1	x	-30%	x	x	u
CCOC(=O)c1c(C)[nH]c(C(=O)OC(C)C(=O)Nc2ccc(C)cc2)c1C (centres undefined)	6%	-27%	-5	10%	-23%
Cc1ccc(OCCCc2c(C)n[nH]c2C)cc1	-22%	u	-16	-15%	16µM*
Cn1nc(C(=O)Nc2cccc(C(F)(F)F)c2)c2ccccc2c1=O	1%	3%	6	13%	u
COc1ccc(N(C(=O)c2ccco2)C(C(=O)NC2CCCC2)c2ccc(N(C)C)cc2)cc1 (centres undefined)	-28%	u	-21	-14%	16µM*
CCOC(=O)c1cc(-c2ccccc2)n(CC2CC(c3ccc(OC)cc3)=NO2)n1 (centres undefined)	0%	23µM*	2	-1%	23µM*
O=C(CSc1nnc(-c2cccs2)n1-c1ccccc1)c1ccc2c(c1)OCCO2	8%	-19%	-3	5%	-22%
SMILES	HT1080 IDH1KD tx	DT40 TDP1 CPT	IL1B secr inh	HT1080-NT tox	TDP1 cell noCPT
Cc1ccc(Cc2c(C)nc3c(-c4ccccc4)c(C)[nH]n3c2=O)cc1	x	6.5µM*	x	x	4.6µM*
COC(=O)c1cc(NC(=O)COC(=O)CN2C(=O)C3CC=CCC3C2=O)cc(C(=O)OC)c1 (centres undefined)	1%	-14%	u	-11%	-14%
Cc1n[nH]c(C)c1CCCCOc1ccccc1F	-17%	-28%	u	-6%	u
O=c1cc(-c2ccccc2Cl)oc2c(NS(=O)(=O)c3ccccc3OC(F)(F)F)ccc(O)c12	-29%	21µM*	-10	u	u
Cn1c(=O)oc2cc(S(=O)(=O)N3CCC(C(=O)N4CCN(c5ccc(Cl)cc5)CC4)CC3)ccc21	x	2.1µM*	x	x	2.3µM*
O=C1CCN(Cc2cccn2-c2ccccn2)CCN1Cc1ccccc1C(F)(F)F	x	-5%[9.04 µM]	x	x	-14%
O=C(NCc1cc(C(F)(F)F)ccc1Cl)c1cccc2c1C(=O)c1ccc(N3CCC(N4CCCCC4)CC3)cc1S2(=O)=O	-11%	5.2µM*	92	-24%	2.9µM*
Cc1ccccc1COc1ccc(/C=N/NC(=O)c2nnn(-c3nonc3N)c2CN2CCC(C)CC2)cc1	-2%	10µM*	u	-18%	3.3µM*
CCCCc1c(-c2ccccc2OC)ncn1CCc1ccccc1Cl	u	7.3µM*	-62*	u	15µM*
CC(=O)c1ccc(N2CCN(C(=O)COc3ccc(F)cc3)CC2)c(F)c1	-6%	u	-16	-5%	16µM*
CC(=O)c1c(N2CCCC2)nc(=S)n(-c2ccccc2)c1C	-5%	12µM*	-4	14%	8.2µM*
CCc1ccc(-n2c(CCC(=O)O)ccc2-c2cccs2)cc1	x	-22%	x	x	-25%
CCCCN1CC(C)(C)Oc2cccc(F)c2S1(=O)=O	4%	-13%	-2	4%	-25%
COc1cccc(C2c3[nH]c4ccccc4c3C[C@H]3C(=O)N(c4ccccc4C(=O)NCCCN4CCOCC4)C(=O)N23)c1 (some centres undefined)	-25%	12µM*	28	u	13µM*
CCCCNC(=O)C(CC)Sc1nnc(-c2ccc(OC)c(OC)c2)c(-c2ccc(OC)c(OC)c2)n1 (centres undefined)	x	-1%	x	x	-28%
COc1cc(CNCCCN2CCOCC2)cc(Br)c1OCc1ccc(Cl)cc1	u	3.7µM*	0	-28%	3.7µM*
Cc1ccc(N2C(=O)CC(c3ccccc3F)C3=C2COC3=O)cc1Cl (centres undefined)	x	4%	x	x	-13%
O=c1c2oc3ccccc3c2n(Cc2ccc(Cl)cc2)c(=O)n1Cc1ccc2c(c1)OCO2	x	-20%	x	x	-30%
CC1CN(C(=O)CCC(=O)NCc2cccc(Cl)c2)c2ccccc2S1 (centres undefined)	x	-25%	x	x	-28%
CC1=C(C(=O)Nc2ccccc2Br)C2(CCC(C)CC2)OC1=O (centres undefined)	x	4%	x	x	-24%
Cc1cccc(OCc2nnc(SC(C)C(=O)O)n2-c2ccccc2)c1 (centres undefined)	5%	5%	90	-6%	19%
COc1cc(-c2nc3ccccn3c2N)ccc1O	10%	-1%	18	14%	u
CCC(CC)C(=O)N(C)c1c(C)nc2c(OCCOc3ccccc3)cccn12	7%	23µM*	0	-5%	13µM*

High-throughput results: PubChem BioAssay, National Center for Advancing Translational Sciences (NCATS)
